Screening results from PubChem.
TROY NFkB inh – TROY signaling inhibition; Q293 LMP1-TROYcd NF-kB luciferase reporter, 4 h; inhibition, % at 10 µM; 360,000 tested, 0.98% active; AID 1347056;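 active = compounds whose plate-normalised and pattern-corrected inhibition of the luciferase reporter signal at the single screening dose is 50% or more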
LMP1 NFkB inh – inhibitors of Epstein-Barr LMP1-induced NF-kappaB reporter | LMP1-induced NF-kappaB luciferase reporter cells, luminescence | 350,000 tested, 0.69% active | inhibition, % at 12.5 µM | AID 504558; in the data active = inhibition above about 41%;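 also: 0% = neutral control wells and 100% = reference inhibitor control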
TRPM1 prom inh – reduces MITF-dependent TRPM1 promoter luciferase signal; SK-MEL-5 TRPM1 promoter luciferase, 24 h; inhibition, % at 12.5 µM; 330,000 tested, 0.83% active; AID 488899;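 active = mean inhibition across replicates of 60% or more, whatever share of single replicates reaches that level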
Peg3 promoter – Peg3 promoter activity inhibition. inhibition, % at 20 µM. 360,000 tested, 1.7% active. HeLa PEG-Prom luciferase reporter, luminescence, overnight;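 active = inhibition of at least 50% at 20 µM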
Shn3 3UTR inh – inhibitors of Schnurri-3 3'UTR reporter in osteoblasts. 360,000 tested, 0.52% active. Clone20 osteoblast Shn3 3'UTR firefly luciferase, 24 h. inhibition, % at 12.5 µM;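 active = mean inhibition of at least 75% with every replicate also reaching 75%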;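 also: 0% = median of neutral control wells and 100% = pilot-screen positive control compound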
TWEAK Fn14 block – inhibitors of TWEAK-Fn14 interaction signaling; TWEAK-stimulated Fn14 reporter cells, luciferase luminescence, 8 h; 360,000 tested, 2% active; inhibition, % at 10 µM; AID 1159606; in the data active = inhibition above about 50%
Numbers without * were called inactive; . = no result given. Most compounds without a hit are left out; they make up all but 4.1% or so of the library.

SMILES	TROY NFkB inh	LMP1 NFkB inh	TRPM1 prom inh	Peg3 promoter	Shn3 3UTR inh	TWEAK Fn14 block
O=C(NCCc1nc2ccccc2[nH]1)C1CCC(=O)N(CCc2cccc(F)c2)C1 (stereo not drawn)	-2.8	-0.9	10.3	10.0	10.2	-18.3
CSc1nc(-c2ccccc2)nc(C(C)C)n1	-17.3	6.4	-1.3	-2.1	4.6	-2.2
CS(=O)(=O)c1ccc(C(=O)OCC(=O)NC(=O)C2CCCCC2)cc1[N+](=O)[O-]	50.8*	-2.6	66.5*	98.2*	36.7	73.0*
COc1cccc(CN(C)C(=O)c2cccc(S(=O)(=O)N3CCN(c4ccccc4)CC3)c2)c1	7.0	-7.8	.	26.4	85.4*	14.6
Cc1occc1C(=O)NC(C)CCc1ccccc1 (stereo not drawn)	.	-4.2	9.0	3.5	6.1	51.8*
O=C(Cn1nnc2ccccc2c1=O)N[C@@H](Cc1ccccc1)C(=O)O	-7.2	-4.5	-1.9	2.3	-10.7	-3.4
Cc1ccc(S(=O)(=O)CC(=O)Nc2ccccn2)cc1	-12.2	-2.6	2.6	0.7	-8.3	2.8
COc1ccccc1OCCNC(=O)c1ccc(C)o1	-34.9	-4.7	2.9	-64.1	-4.5	12.1
O=C(Nc1cccc2ccccc12)NC1CCCCC1O (stereo not drawn)	-10.7	-0.2	5.0	-8.7	-20.8	6.2
CCN(CC)S(=O)(=O)c1cc(NC(=O)C2CCN(c3ncnc4sc(C)c(C)c34)CC2)ccc1Cl	64.3*	37.0	63.8*	67.2*	89.0*	96.8*
CC(=O)Oc1ccc(N2C(=O)c3cccc4c([N+](=O)[O-])ccc(c34)C2=O)cc1	55.1*	17.2	24.7	46.7	-1.0	-99.1
CCOC(=O)[C@H]1[C@H]2COc3ccc(OC)cc3[C@@H]2N2C(=O)c3ccccc3NC(=O)[C@@]12C	-10.6	-1.3	-0.5	-6.1	-3.5	7.1
COc1cc(/C=C(/C#N)C(=O)Nc2ccc(C)cc2)ccc1Oc1nc(Cl)ncc1F	25.2	4.9	13.2	51.1*	-3.0	-14.6
NC(=O)[C@@H]1CC2(CC(c3cccc(NC(=O)COc4ccc(Cl)cc4)c3)=NO2)CN1C(=O)COc1ccc(Cl)cc1 (stereo partly drawn)	46.5	19.7	24.1	14.6	63.9	81.6*
Cc1ccccc1OCC(=O)NNC(=O)Cn1[nH]c(=O)c2ccccc2c1=O	10.9	4.7	1.9	5.1	-15.1	-6.6
CCS(=O)(=O)N1Cc2ccccc2CC1C(=O)Nc1nc2ccccc2s1 (stereo not drawn)	70.2*	-6.9	-2.1	-146.3	-21.0	80.9*
CCN(CC(=O)Nc1cc(Cl)ccc1C)C(=O)C1CCN(c2ncnc3sc(C)c(C)c23)CC1	36.0	10.7	.	65.7*	56.8	38.5
CC(C)Oc1ccc(F)cc1-c1cc(C(=O)NCc2ccc(C(F)(F)F)cc2)[nH]n1	27.8	.	.	14.5	17.9	21.4
C=CCn1c(C)cc(C(=O)COC(=O)CNC(=O)c2ccccc2)c1C	85.4*	11.8	-6.3	-6.8	23.5	89.2*
Cc1ccc(N2CC(C(=O)Nc3ccc4c(c3)OCCO4)CC2=O)cc1 (stereo not drawn)	49.7	-3.2	3.1	9.6	-20.7	59.4*
Cc1[nH]c2c(C)cccc2c1CCNC(=O)c1ccc2c(c1[N+](=O)[O-])C(=O)c1ccccc1C2=O	-9.8	15.9	9.9	102.5*	-1.9	20.2
CCc1ccc(NC(=S)N2CCN(c3cccc(OC)c3)CC2)cc1	14.5	3.5	0.7	19.5	26.2	13.9
Cc1nc2sc(-c3ccccc3)cc2c(=O)n1-n1cccc1	-1.9	-58.1	-109.4	-293.4	-32.0	-16.8
c1ccc2c(c1)ccn1c(Cc3ccsc3)c(C3CCCCC3)nc21	-11.2	.	.	.	.	5.3
Cc1ccc2c(c1)C1(OCCCO1)C(=O)N2CC(=O)NN	-9.8	.	.	1.6	-9.9	94.2*
SMILES	TROY NFkB inh	LMP1 NFkB inh	TRPM1 prom inh	Peg3 promoter	Shn3 3UTR inh	TWEAK Fn14 block
CC1=C/C(=N\OS(=O)(=O)c2ccccc2)C(C)=CC1=O	0.4	8.9	33.7	106.5*	93.5*	-23.5
CC(C)NC(=O)/C(C#N)=C/c1ccc(N(C)C)o1	-14.6	12.8	-36.3	-53.5	-14.4	-10.2
O=c1[nH]c(Sc2ccc([N+](=O)[O-])cc2[N+](=O)[O-])nc2ccccc12	-43.4	-5.7	6.6	-58.3	2.5	-1.2
CC(C)NC(=O)C1(C)CCN1Cc1ccc(C(F)(F)F)cc1 (stereo not drawn)	12.5	.	.	21.2	7.6	-0.2
COc1ccc(-c2cc(C(F)(F)F)c(C#N)c(SCC(=O)Nc3nc(C)co3)n2)cc1	9.6	-1.3	-0.9	57.0*	1.2	-44.0
COc1ccc2[nH]c3c(=O)n(N)c(=O)[nH]c3c2c1	-29.9	1.8	11.9	13.7	3.8	2.4
